# Reference: PubChem BioAssay AID488890 (Southern Research Specialized Biocontainment Screening …, 2010)
# In all, about 320,000 compounds went through this assay and about 1,300 (0.41%) were called active. Not shown: some 3% with an inconclusive outcome. The rule behind the calls is not given here. A selection follows. Measured potencies and affinities stand elsewhere.
# Assay: growth inhibition of non-replicating M. tuberculosis (AID 488890);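 note: plate controls were DMSO cells for no effect and high antibiotic wells for full effect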
# Settings: Mycobacterium tuberculosis non-replicating, at 25 µM, stronger effect = higher value
row,Compound,inhibition
1,CCCn1c(=O)c(C(=O)NNS(=O)(=O)c2ccc(Cl)cc2)c(O)c2ccccc21,30.4%
2,COc1cc(/C=N\Nc2nncn2N)ccc1OC(C)=O,8.91%
3,COc1ccc(S(=O)(=O)NC(CC(=O)NCCc2ccc(OC)c(OC)c2)c2ccco2)cc1 (stereo unspecified),-6.87%
4,COCCSc1ccccc1C(=O)N1CCC(Cc2ccccc2)CC1,12.1%
5,O=C(N/N=C/c1ccc([N+](=O)[O-])o1)c1ccc(O)cc1,76.5%
6,O=C(N/N=C/c1ccncc1)c1sc2ccccc2c1Cl,67.1%
7,CCN(CC)C(=O)Cn1cc(S(=O)(=O)CC(=O)Nc2ccc(F)cc2)c2ccccc21,-1.96%
8,CCCCCC(=O)c1ccc(O)cc1O,44.3%
9,C/C(=N\NC(=O)c1cccnc1)c1c(O)cc(C)oc1=O,-4.46%
10,C/C(=N\NC(=O)c1ccccc1O)c1c(O)cc(C)oc1=O,76.5%
11,CCCCCCCCC(=O)N/N=C(\C)c1ccco1,-9.44%
12,C/C(=N\NC(=O)c1ccccc1[N+](=O)[O-])c1c(O)cc(C)oc1=O,11.3%
13,CCc1ccccc1N/N=C(/C)c1c(O)cc(C)oc1=O,19.8%
14,C/C(=N\Nc1ccccc1)c1c(O)cc(C)oc1=O,54.3%
15,CCc1ccc(OCC(=O)N/N=C(\C)c2ccc(O)cc2O)cc1,69%
16,C/C(=C\c1ccccc1)CN1CCC(C(=O)N2CCCC(C)C2)CC1 (stereo unspecified),22.3%
17,COc1ccc(S(=O)(=O)N(C)C[C@H]2Oc3ccc(NS(=O)(=O)c4cn(C)cn4)cc3C(=O)N([C@H](C)CO)C[C@@H]2C)cc1,-5.84%
18,O=C(CCc1nnc2ccc(NCc3ccco3)nn12)N1CCN(c2ccccc2F)CC1,28.5%
19,O=C(COc1ccccc1)Nc1ccc(Cl)cc1Cl,72.1%
20,Cn1cnc2cc(NS(=O)(=O)c3ccc(Br)cc3)ccc21,-3.25%
21,O=C(CCC(=O)c1ccc(F)cc1)OCc1nnc(-c2ccc([N+](=O)[O-])cc2)o1,37%
22,Cc1cc(C(=O)N/N=C2\CCCc3ccccc32)c(C)o1,8.07%
23,CC(C)c1ccc2[nH]c3c(c2c1)[C@@H]1CCN2C(=O)CCC[C@H](C3)[C@H]12,18.1%

row,Compound,inhibition
1,Cc1c(NS(=O)(=O)c2ccc(N=NN(C)C)cc2)c(=O)n(-c2ccccc2)n1C,-13.3%
2,COc1ccc2sc(-c3ccccc3OC)c(-c3ccc4c(c3)OCCO4)c2c1,17.4%
3,O=C1NC(=O)/C(=C/c2ccco2)N1,-3.62%
4,CSc1c2c(nc3ncnn13)CCC2,-27.5%
5,Cc1ccc(C2=NN(C(=O)c3ccco3)C(O)(C(F)(F)F)C2)cc1 (stereo unspecified),71.2%
6,O=C(c1ccco1)N1N=C(c2ccc(Br)cc2)CC1(O)C(F)(F)F (stereo unspecified),29.3%
7,Cc1ccc(C(=O)N2N=C(c3ccccc3)CC2(O)C(F)(F)F)o1 (stereo unspecified),58.8%
8,CC(C)CC1=NN(C(=O)c2ccncc2)C(O)(C(F)(F)F)C1 (stereo unspecified),47.5%
9,CCOC(=O)/C(=N\Nc1ccccc1Cl)N1CCN(c2ccccc2OC)CC1,19%
10,c1ccc(-n2cnc3cc(NCc4cccs4)ccc32)cc1,28.9%
11,Cc1ccc(C(=O)O)c(C(=O)Nc2nc3ccccc3s2)c1,11.2%
12,COc1ccc2nc(NC(=O)c3ccccc3-c3ccccc3C(=O)O)sc2c1,76.6%
13,O=C(COC(=O)c1ccccc1C(=O)c1ccccc1)NCc1ccc(F)cc1,31.8%
14,O=C(CCC(=O)N1CCN(c2ccccc2F)CC1)N1CCN(c2ccccc2)CC1,45%
15,O=C(CCc1ccccc1)N1CCN(c2ccc(F)cc2)CC1,73.8%
16,COC(=O)c1ccccc1NC(=O)CN1C(=O)CSC1=O,-0.76%
17,COCCNCC(O)CON=C1c2ccccc2-c2ccccc21 (stereo unspecified),54.3%
18,CC(C)(C)NCC(O)CON=C1c2ccccc2-c2ccccc21 (stereo unspecified),65.3%
19,COc1ccc(-c2csc3ncnc(N4CCN(c5cccc(C)c5C)CC4)c23)cc1,11.9%
20,O=C(NCCN1CCOCC1)C1CCN(S(=O)(=O)N2CCCCC2)CC1,-2.95%
21,CCOC(=O)N1CCN(S(=O)(=O)c2ccc(C(=O)N(CCCN(C)C)c3nc4ccc(OC)cc4s3)cc2)CC1,3.45%
22,C/C(=C\C(=O)c1ccccc1)Nc1ccc(O)cc1,29.4%
23,COc1ccc(OC)c(N/C(C)=C/C(=O)c2ccncc2)c1,0%

row,Compound,inhibition
1,COc1ccc(C(=O)c2c3ccc(OC)cc3[n+]([O-])n2Cc2ccc(C(N)=O)cc2)cc1,17.1%
2,COc1ccc(-c2nnc(SCC(=O)N(C)C3CCS(=O)(=O)C3)n2C(C)C)cc1 (stereo unspecified),-12.8%
3,Cc1ccc(C2=N/C(=C\N3CCCCC3)C(=O)O2)cc1,21.3%
4,CC1=N/C(=C/c2cccnc2)C(=O)O1,-16.7%
5,COc1cc(C(C[N+](=O)[O-])c2c(N)n(C)c(=O)n(C)c2=O)ccc1O (stereo unspecified),23.3%
6,COc1ccccc1C(c1c(N)n(C)c(=O)n(C)c1=O)C(C)[N+](=O)[O-] (stereo unspecified),53%
7,COc1ccc(CCN(C)Cc2ccncc2)cc1OC,1.96%
8,O=C(Nc1cccc2cccnc12)c1ccc2c(c1)OCCO2,16.4%
9,O=C(Nc1ncccc1O)c1ccc2c(c1)OCCO2,-9.11%
10,COc1ccc(OC(=O)c2ccc(OC)c(S(=O)(=O)N3CCOCC3)c2)cc1,21.9%
11,O=C(Nc1cccc2cccnc12)c1cccc([N+](=O)[O-])c1,14.7%
12,O=[N+]([O-])c1ccc(Oc2cccc3cccnc23)c([N+](=O)[O-])c1,72%
13,COc1ccccc1OC(=O)c1ccc(C)c(S(=O)(=O)N2CCOCC2)c1,16.8%
14,Cc1ccc(S(=O)(=O)NCc2cccnc2)cc1C,3.38%
15,Cn1c(SCc2nc3ccccc3[nH]2)nnc1-c1cnccn1,11%
16,COc1ccc(CCNC(=O)C2CCN(C(=O)c3ccc(Br)cc3)CC2)cc1OC,-3.89%
17,CCOC(=O)Cn1c(=O)oc2ccc(C)cc21,16.3%
18,CCn1cc(/C=N/NC(=O)c2ccc3c(c2)OCO3)c(C)n1,-8.38%
19,CCN(CC)C(=O)c1sc2nc(Cc3ccccc3)[nH]c(=O)c2c1C,11%
20,O=C(Nc1ccc(S(=O)(=O)Nc2ncccn2)cc1)C1=NN(c2ccccc2)C(=O)CC1,36.2%
21,O=C(N/N=C/c1ccc(N2CCOCC2)cc1)C1CC1,3.95%
22,COC1CCCN(Cc2c(C(=O)N3CCN(C4CCCCC4)CC3)nc3ccccn23)C1 (stereo unspecified),6.53%
23,O=C(C1=C[C@H](c2ccc(C(F)(F)F)cc2)C[C@H](OCc2ccc(CO)cc2)O1)N1CCCCCCC1,23%

row,Compound,inhibition
1,Cc1cccc(CN2CCc3c([nH]c4ccccc34)C2C(C)(C)C)n1 (stereo unspecified),14.5%
2,OC(CNCC1CCCO1)COc1ccc(OCC(O)CNCC2CCCO2)cc1 (stereo unspecified),10.8%
3,OC(CNCC1CCCO1)Cn1c2ccccc2c2ccccc21 (stereo unspecified),25.3%
4,Cc1ccc(O)c(CNc2nccs2)c1,-1.47%
5,O=C(CCNS(=O)(=O)c1ccc(OC(F)(F)F)cc1)N1CCN(C/C=C/c2ccccc2)CC1,47.4%
6,O=C1CNC(=S)N1CCCn1ccnc1,2.92%
7,Cc1ccc(CCC(=O)Nc2ccc(C#N)cc2)o1,50.3%
8,CCOC(=O)c1ccc(NC(=O)CCc2ccc(C)o2)cc1,79.2%
9,CC(=O)Nc1ccc(NC(=O)CCc2ccc(C)o2)cc1,16.7%
10,Cc1ccc(CCC(=O)Nc2ccc(CC(=O)O)cc2)o1,9.94%
11,O=C(N/N=C\c1ccncc1)c1ccccc1O,19.9%
12,O=C(N/N=C/c1ccc(OCc2ccccc2)cc1)c1ccco1,6.81%
13,Cc1noc(C)c1COC(=O)CCc1nc2ccccc2c(=O)[nH]1,-4.31%
14,COc1ccc(NC(=O)Nc2c(O)ccc3ccccc23)cc1,17.9%
15,COc1ccc(C(=O)Nc2ccc(O)c3ccccc23)cc1,75.7%
16,CCCNc1nc2nc3ccccn3c(=O)c2cc1C(=O)NCCN1CCOCC1,-18.1%
17,O=C(Nc1c(F)cc(F)cc1Br)c1cc(-c2ccc(O)cc2)on1,79.2%
18,COc1ccc(-c2cc(C(=O)Nc3c(F)cc(F)cc3Br)no2)cc1,79.1%
19,O=S1(=O)N=C(N/N=C/c2ccccn2)c2ccccc21,10.2%
20,CN(/N=C/C=C/c1ccccc1)C1=NS(=O)(=O)c2ccccc21,-1.47%
21,COc1ccccc1NC(=O)CC1SC(=N)N(c2ccccc2)C1=O (stereo unspecified),-5.17%
22,Cc1cc(S(=O)(=O)NCCC2=CCCCC2)ccc1Br,34.3%
23,O=C(NC(=S)NCC1CCCO1)c1ccc(Br)o1 (stereo unspecified),-17.8%

row,Compound,inhibition
1,NS(=O)(=O)c1ccc(NC(=O)Cn2nc(C(=O)O)c3ccccc3c2=O)cc1,2.92%
2,Cc1ccc2cc(/C=N/NC(=O)CN3CCOCC3)c(Cl)nc2c1,6.43%
3,COc1cc(C2N(c3ccc(Cl)cc3)C(=O)C3CCCN32)cc(OC)c1OC (stereo unspecified),-23.2%
4,CCc1nnc(NC(=O)c2c(-c3ccccc3)noc2C)s1,13.3%
5,COc1ccc(Cc2nnc(NC(=O)c3c(-c4ccccc4)noc3C)s2)cc1,4.39%
6,CC1(C)CC(=O)C(Sc2ccccc2C(=O)O)=C(O)C1,-8.16%
7,COc1ccc(C(=O)C[n+]2ccc3c(c2)nc(-c2ccccc2)n3C)cc1,65.3%
8,O=C(CN1CCN(c2ccc(Cl)cc2)CC1)Nc1cccc(F)c1,69%
9,COCc1cc(C)nc2sc(C(=O)N3CCCC3)c(N)c12,3.21%
10,CCC(CC)c1nnc(NC(=O)c2cc(-c3ccccc3)nc3ccccc23)s1,18.4%
11,CCC(CC)c1nnc(NC(=O)c2ccco2)s1,14.7%
12,O=c1[nH]c(=O)n(Cc2ccccc2Cl)c(O)c1C=Nc1ccc(F)cc1,-1.58%
13,Cn1c(O)c(/C=C2/C=CC=N2)c(=O)[nH]c1=O,75.9%
14,CCCCn1c(O)c(/C=N/NC(=O)c2ccncc2)c(=O)[nH]c1=O,53.7%
15,CCCCn1c(O)c(/C=C2\C=Nc3ccccc32)c(=O)[nH]c1=O,59%
16,CCCCn1c(O)c(C=NCCCn2ccnc2)c(=O)[nH]c1=O,5.46%
17,O=c1[nH]c(=O)n(Cc2ccccc2)c(O)c1/C=C1\C=Nc2ccccc21,66.3%
18,O=C(Nc1cccc(-n2cnnn2)c1)c1ccncc1,0.55%
19,Cc1[nH]c2ccc(F)cc2c1CCN(Cc1ccncc1)C(=S)Nc1cccc(F)c1,16.2%
